M1 PAM = human M1 muscarinic receptor positive allosteric modulators, primary screen, CHO-K1 cells, Fluo-8 calcium fluorescence, 1536-well; activation, % at 3 µM; Muscarinic acetylcholine receptor M1 (Homo sapiens), P11229; CHO-K1 hM1, ACh EC20; 0% = ACh EC20, 100% = maximal ACh; 360,000 compounds, 0.088% hits; in the data active = activation above about 19%, passing the limit was not always enough
Target sequence (P11229 whole entry, looked up): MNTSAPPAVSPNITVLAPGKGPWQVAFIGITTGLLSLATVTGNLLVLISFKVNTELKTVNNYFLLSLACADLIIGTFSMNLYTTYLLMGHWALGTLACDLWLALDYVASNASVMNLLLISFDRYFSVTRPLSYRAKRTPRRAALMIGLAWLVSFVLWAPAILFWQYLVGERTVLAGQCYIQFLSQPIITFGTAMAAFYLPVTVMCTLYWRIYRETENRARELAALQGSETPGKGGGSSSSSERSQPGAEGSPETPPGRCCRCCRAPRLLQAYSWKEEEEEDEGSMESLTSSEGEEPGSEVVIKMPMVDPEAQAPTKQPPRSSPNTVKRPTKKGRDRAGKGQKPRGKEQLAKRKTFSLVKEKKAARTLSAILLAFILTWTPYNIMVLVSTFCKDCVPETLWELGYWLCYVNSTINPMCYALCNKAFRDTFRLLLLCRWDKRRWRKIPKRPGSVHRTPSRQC
CHO-K1 Ca ag = counter-screen for M1 agonists: effect in parental CHO-K1 cells; Fluo-8 calcium fluorescence; scaled to maximal ATP response, vehicle zero; activation, % at 3 µM; 360,000 compounds, 0.48% hits; in the data active = activation above about 15%;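 also: untransfected CHO-K1 host cells lacking M1 receptor as counterscreen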
CHO-K1 Ca antag = counter-screen for M1 antagonists: effect in parental CHO-K1 cells | ATP-induced calcium, Fluo-8 fluorescence | 360,000 compounds, 0.6% hits | inhibition, % at 3 µM;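 active = inhibition above a per-plate cutoff, the plate's mean sample inhibition plus 3 SD, cut at about 24% in these data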;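 also: 0% = DMSO plus EC80 ATP and 100% = DMSO alone without ATP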
M1 PAM parental = nonselective calcium activators in parental CHO-K1 cells, primary screen, counter-screen for M1 PAM project, cell-based, Fluo-8 calcium fluorescence, full deck, 1536-well; ATP EC20; 0% at ATP EC20, 100% at ATP max; activation, % at 3 µM; 360,000 compounds, 0.02% hits;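 active = activation above the run cutoff, the mean activation of all test compounds plus 3 SD, cut at about 40% in these data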;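 also: peak over basal fluorescence ratio in a 140 s read after ATP addition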
CHRM1 antagonist = human M1 muscarinic receptor antagonists, primary screen, CHO-K1 cells, Fluo-8 calcium fluorescence, 1536-well; CHO-K1 hM1, ACh EC80 antagonist; 360,000 compounds, 1.3% hits; AID 588852, 2011; inhibition, % at 3 µM;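 active = percent inhibition above its own plate's cutoff, namely the mean of that plate's compound wells plus 3 SD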;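 also: peak over basal fluorescence ratio during 140 s after agonist addition; 0% = ACh EC80 plus DMSO and 100% = DMSO alone without agonist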
M1 ag = human M1 muscarinic receptor agonists, primary screen, Fluo-8 calcium fluorescence, CHO-K1 cells, HTS. 360,000 compounds, 0.33% hits. AID 588814, 2011. activation, % at 3 µM. Muscarinic acetylcholine receptor M1 (Homo sapiens), P11229. CHO-K1 hM1, agonist mode; 0% DMSO, 100% acetylcholine EC100;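 active = activation above the run's mean compound activation plus 3 SD, cut at about 16% in these data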;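 also: peak over basal fluorescence ratio within a 140 s kinetic read after compound addition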
* marks the source's active call; other numbers are inactive results; ! = a repeat was not active. In the library only some 2.3% were active in any assay of this set; here they are far more common.

SMILES	M1 PAM	CHO-K1 Ca ag	CHO-K1 Ca antag	M1 PAM parental	CHRM1 antagonist	M1 ag
CSc1ncnc2ncn(C)c12	-3	4	5	-5	6	0
CN1CC=C2C(C#N)=C(N)C(C#N)(C#N)C(CCc3ccccc3)C2C1 (stereo not given)	-4	2	-4	22	-2	-1
O=C(Nc1nnc(-c2ccc3c(c2)CCCC3)o1)C1COc2ccccc2O1 (stereo not given)	-4	-1	25*	-10	3	-4
O=C(Nc1ccccc1N1CCN(C(=O)c2ccccc2)CC1)c1cc(Br)ccc1Cl	0	0	26*	-8	14	-1
COC(=O)CSc1nc(-c2cccs2)ccc1C#N	-18	2	-7	19	47*	-8
Cc1nc2ccc(Cl)cc2c(-c2ccccc2Cl)c1CC(=O)O	6	1	11	-4	-4	-2
C(=C\c1ccco1)/C=N/n1cnnc1	10	0	26*	-9	-5	2
O=C(Nc1ccnn1C1CCN(CCCC2CCCC2)CC1)c1ccccc1Cl	-17	5	-4	-2	40*	-4
Cc1ccn2c(NCc3ccccc3)c(-c3cccc(SC4CCCCC4)c3)nc2c1	-10	0	-20	8	10	-7
CCCc1nc(Cl)c(C#N)c2c1CCCC2	-1	0	-12	19	-12	22*
Cc1ccc(S(=O)(=O)NC(=O)NCc2ccccc2)cc1	-6	0	28*	-9	11	-2
Cn1ccnc1C1CCCCN1Cc1nc(Cc2ccccc2F)no1 (stereo not given)	-26	4	-12	12	99*	-7
CCOC(=O)CNC(=S)N(CCCN1CCN(C)CC1)Cc1cccs1	13	0	-2	-8	0	-1
Cc1cc(C)c(NC(=O)CN2CCN3CCCC3C2)c(C)c1 (stereo not given)	29*!	0	-13	-6	-20	5
COc1cc(/C=C/C(=O)NC(C)C)ccc1OCc1ccccc1	6	2	-15	23	-3	-8
CCN1CCN(c2ccc(S(=O)(=O)N3CCOCC3)cc2NC(=O)C(C)Oc2ccc(Cl)cc2)CC1 (stereo not given)	10	0	9	-3	-22	-5
COc1cc(N/C(=N/S(=O)(=O)c2ccccc2)c2ccccc2)ncn1	-1	0	25*	-6	7	-3
Cc1ccc(C)c(CN2C(=O)CSc3ccc(C(=O)NCCN4CCOCC4)cc32)c1	0	1	-12	12	-5	-10
CCN(CC)CCNC(=O)c1ccc(NC(=O)c2ccccc2-c2ccc(C(F)(F)F)cc2)cc1	-31	4	-7	10	101*	-11
COc1ccc(CCNS(=O)(=O)c2ccc(Br)cc2)cc1	6	2	-11	12	-11	-2
CCN1CCN(c2ccc(S(=O)(=O)N3CCOCC3)cc2NC(=O)c2cc(F)c(F)c(F)c2F)CC1	0	0	-7	11	-7	-8
Cn1c(COc2ccccc2O)[n+](C)c2ccccc21	3	0	-7	14	-12	-11
CCN(CC)S(=O)(=O)c1cccc(NC(=O)CNc2cccc(S(=O)(=O)N3CCOCC3)c2)c1	-8	8	11	-16	33*	-2

High-throughput results as filed in PubChem BioAssay.
